PubChem BioAssay (NCATS)
Inconclusive results are not listed. Activity calls are given as the source filed them. Unless noted, calls follow the shape of the dose curve; as a rule, active = well fitted curve in the direction sought with a large enough effect; inconclusive = small, poorly fitted or top-dose-only effect, or another doubt; inactive = no such curve, though single readings can be large; an effect the other way counts as inactive or inconclusive.

How the values were obtained:
[1] = AP1 Signaling Pathway (AID 357; active = well fitted curve in either direction with a large enough effect, not every such curve was filed as active;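 also: ME-180 reporter cells stimulated with EGF at its EC50 level; % is scaled to controls: 0 for no effect and ±100 for the full control effect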); settings: ME-180 AP-1-bla reporter, EGF-induced, beta-lactamase ratio, 5 h; at 7.69 µM (top of the series) unless noted
In short: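 First, ME-180 AP-1-bla cells were cultured overnight at 37 °C in low-serum Opti-MEM. Next, titrated compounds with EC50 EGF were incubated 5 hours. Finally, CCF4 was added for 2.5 hours and the 460/530 nm ratio recorded.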

[2] = biological target: Cytochrome P450 1A2 (Homo sapiens) (UniProt P05177); assay: p450-cyp1a2 (AID 410; calls by dose curve; also: potency is read from the fitted curve at half-maximal effect)
In short: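 Luminescent demethylation readout: Luciferin-ME (100uM, equal to Km) turned over by 20nM CYP1A2 for 60 min at room temperature after NADPH regeneration addition, following 10 min compound preincubation. Normalization used 57 uM furafylline as full inhibition.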

[3] = NFAT Signaling Pathway (AID 444; active = well fitted curve in either direction with a large enough effect, not every such curve was filed as active;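 also: carbachol stimulus at about its EC50 of 1 µM final; % is scaled to controls: 0 for no effect and ±100 for the full control effect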); settings: Jurkat NFAT-bla M1, carbachol, beta-lactamase ratio, 5 h; at 7.69 µM (top of the series) unless noted
In short: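 Jurkat cells with NFAT-driven β-lactamase reporter and co-expressed M1 receptor, stimulated with carbachol (final 1 uM, ~EC50), compound titration, 5 h at 37 °C. CCF4 loaded 1 h at RT; 460/530 nm ratio gave %activity and AC50.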

[4] = biological target: Glucocorticoid receptor (Homo sapiens) (UniProt P04150); assay: GR-EFC Redistribution (AID 451; calls by dose curve; also: potency is read from the fitted curve at half-maximal effect); settings: CHO-K1 GR-EFC translocation, beta-gal luminescence, 2 h
In short: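 CHO-K1 cells expressing nuclear EA and GR-ED fragments of b-gal; compounds titrated up to 46 uM final, 2 h at 37 C. GR nuclear translocation read as complemented b-gal luminescence after 1 h RT detection.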

[5] = biological target: Mitogen-activated protein kinase 10 (Mus musculus) (UniProt Q61831); assay: JNK3 AlphaScreen Assay (AID 530; active = well fitted curve in either direction with a large enough effect, not every such curve was filed as active;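 also: kinase came from lysate of stimulated human HepG2 cells; signal reports phosphorylation of biotinylated GST-cJun 1-79 at Ser73 with 10 µM ATP; % is scaled to controls: 0 for no effect and ±100 for the full control effect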)
In short: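 Activity was read by AlphaScreen after JNK3-containing HepG2 lysate (cytokine pre-activated) phosphorylated biotinylated GST-cJun with 10 uM ATP at room temperature. Phospho-Ser73 cJun antibody with Protein-A acceptor beads provided detection.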

[6] = biological target: 3',5'-cyclic-AMP phosphodiesterase 4B (Homo sapiens) (UniProt Q07343); assay: qHTS Assay for Inhibitors of PDE-IV (AID 607; active = well fitted activation curve with a large enough effect in the main read-out, with a control signal flat, not every such curve was filed as active; also: % of control where 0% means no effect)
In short: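 Cell-based read-out of cAMP via a modified cyclic nucleotide-gated channel and membrane potential dye (535/590 nm) in HEK293 cells expressing PDE4 endogenously. Compounds tested up to 22.9 uM final; 100 uM RO 20-1724 reference.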

[7] = biological target: Cytochrome P450 3A4 (Homo sapiens) (UniProt P08684); assay: qHTS Assay for Activators of Cytochrome P450 3A4 (AID 885); also: nearly all actives have a fitted effect of over 65% in size
In short: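 Luminescent readout of luciferin formed from 25 uM Luciferin-PPXE (KM level) by 20 nM CYP3A4 in 200 mM KPO4, with 60 min NADPH-driven reaction at room temperature after 10 min compound exposure. Ketoconazole (57 uM) defined 100% inhibition.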

[8] = qHTS Assay for Lipid Storage Modulators (AID 1519; calls by dose curve); settings: Drosophila S3 cells, BODIPY lipid droplet/cell ratio, laser cytometry, cells loaded with oleic acid; for activity change, negative = inhibition: at 57.5 µM (top of the series)
In short: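 Cells seeded at 5,000 per well were treated with compounds over a concentration series and loaded with oleic acid (400 uM, as added). Lipid droplet fluorescence (488 nm excitation, 500-530 nm channel) was read by laser-scanning cytometry and normalized to 20 uM Triacsin C.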

[9] = biological target: Dual specificity protein kinase CLK4 (Homo sapiens) (UniProt Q9HAZ1); assay: qHTS Assay for Inhibitors of CDC-like Kinase 4 (ADP-FP Assay) (AID 1795);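 also: recombinant human CLK4 phosphorylating RS repeat peptide at 1 µM ATP; % is scaled to controls: 0 for no effect and ±100 for the full control effect; nearly all actives have a fitted effect of over 60% in size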
In short: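 Kinase activity was measured as ADP production using Transcreener orange tracer (4 nM) and ADP antibody (1 ug/mL) fluorescence polarization, with ADP calculated from a calibration curve. The 1 h reaction contained 6.25 nM Clk4, 1 uM ATP and 100 uM RS peptide at pH 7.5 with Mg2+.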

[10] = biological target: Ubiquitin carboxyl-terminal hydrolase 1 (Homo sapiens) (UniProt O94782); assay: Inhibitors of USP1/UAF1: Pilot qHTS (AID 504865);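 also: rhodamine fluorescence freed from ubiquitin-rhodamine substrate followed over time; top concentration of the series differs between compounds; % is scaled to controls: 0 for no effect and ±100 for the full control effect; nearly all actives have a fitted effect of over 35% in size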
In short: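 Deubiquitinase activity followed as kinetic rhodamine fluorescence release from 150 nM Ub-Rho. 1 nM USP1/UAF1 with compound, after 15 min room-temperature preincubation, in HEPES pH 7.8 buffer containing TCEP, EDTA, BSA and Tween-20.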

[11] = Primary qHTS for small molecule stabilizers of the endoplasmic reticulum resident proteome: Secreted ER Calcium Modulated Protein (SERCaMP) assay (AID 1508630); also: % is scaled to controls: 0 for no effect and ±100 for the full control effect
In short: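 The SH-SY5Y reporter protocol was run at 3 concentrations up to 38.3 uM (primary) or 11 concentrations (follow-up): 16 h compound, 100 nM thapsigargin for 4 h, then extracellular luciferase luminescence.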

[12] = biological target: Lysosomal acid glucosylceramidase (Homo sapiens) (UniProt P04062); assay: Glucocerebrosidase-p2 (AID 348; in the data active = potency below about 10 µM; also: potency is read from the fitted curve at half-maximal effect); settings: purified GBA, blue fluorogenic substrate, 40 min
In short: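 Normal human glucocerebrosidase (0.2 nM) with blue fluorogenic substrate (80 uM final) in citrate/phosphate pH 5.9 with 10mM sodium taurocholate, 0.01% tween-20; 40 min RT, NaOH/glycine stop; fluorescence Ex 365/Em 440; AC50 from a titration from 0.6 nM upwards.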

[13] = Stat Signaling Pathway (AID 446; active = well fitted curve in either direction with a large enough effect, not every such curve was filed as active); settings: ME-180 SIE beta-lactamase reporter, IL-6 stimulated, 5 h; at 7.69 µM (top of the series) unless noted
In short: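 FRET read-out (405 nm excitation, 460/530 nm emission) of a beta-lactamase reporter under a STAT-inducible element in ME-180 cervical carcinoma cells. Cells with compound receive 40 pM IL-6 for 5 h. Values are normalised to AC90 stimulation and AC90 JAK-inhibitor controls.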

[14] = biological target: Glucocorticoid receptor (Homo sapiens) (UniProt P04150); assay: GR-GFP Redistribution (AID 450;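 active = compounds whose dose series gives a full or clear partial fitted curve of increased nuclear translocation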; also: potency is read from the fitted curve at half-maximal effect); settings: U2OS GR-GFP nuclear translocation, laser cytometry, 2 h
[15] = biological target: Cytochrome P450 3A4 (Homo sapiens) (UniProt P08684); assay: qHTS Assay for Inhibitors and Substrates of Cytochrome P450 3A4 (AID 884); also: potency is read from the fitted curve at half-maximal effect; nearly all actives have a fitted effect of over 50% in size
In short: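 Luminescent readout of luciferin produced by CYP3A4 (20 nM) dealkylation of Luciferin-PPXE, 25 uM (its KM). NADPH-driven reaction ran 60 min at RT after 10 min compound preincubation; data scaled to 57 uM ketoconazole as 100% inhibition.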

[16] = biological target: Cytochrome P450 2C19 (Homo sapiens) (UniProt P33261); assay: qHTS Assay for Inhibitors and Substrates of Cytochrome P450 2C19 (AID 899); also: potency is read from the fitted curve at half-maximal effect; nearly all actives have a fitted effect of over 60% in size
In short: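 Signal comes from luciferase acting on luciferin released by CYP2C19-mediated hydroxylation of Luciferin-H EGE, 10uM (KM). Assay mix: 5nM enzyme, 50mM KPO4; 60 min at 37C with NADPH regeneration. Data normalized against 57uM ketoconazole.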

[17] = Confirmation and Secondary Assay for Modulators of Hemoglobin Beta Chain Splicing at IVS2 654 locus (AID 910);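 also: HeLa cells stably carrying EGFP split by mutant beta-globin IVS2-654 intron; % of control where 0% means no effect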
In short: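 HeLa cells stably expressing EGFP interrupted by β-globin IVS2-654 intron, seeded overnight in Opti-MEM/2% FCS, then treated 2 days at 37 °C. Restored splicing read as total peak GFP intensity per well by laser scanning cytometry (488 nm excitation, 500–520 nm emission); 500 nM antisense PNA as control.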

[18] = Confirmation and Secondary Assay for Modulators of Hemoglobin Beta Chain Splicing at IVS2 705 locus (AID 930);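 also: HeLa cells stably expressing the EGFP-705 splicing reporter; GFP fluorescence per well restored by corrected splicing of the IVS2-705 intron in EGFP; % of control where 0% means no effect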
In short: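 Fluorescence gain (488 nm laser, 500-520 nm PMT) reflects restored correct splicing of a mutant IVS2-705 intron inside EGFP in stably transfected HeLa cells after 2-day compound treatment.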

[19] = biological target: Cytochrome P450 2C9 (Homo sapiens) (UniProt P11712); assay: qHTS Assay for Inhibitors and Substrates of Cytochrome P450 2C9 (AID 883); also: % is scaled to controls: 0 for no effect and ±100 for the full control effect; nearly all actives have a fitted effect of over 60% in size
In short: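 Signal: luciferase luminescence reporting luciferin produced by CYP2C9. Conditions: 10nM enzyme, Luciferin-H 100uM at KM, 25mM KPO4, 37C, 60 min NADPH-driven reaction. Reference: 57uM sulphaphenazole as 100% inhibition.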

[20] = qHTS Assay for Identification of Small Molecule Agonists for Hypoxia Response Element Signaling Pathway (AID 914; active = well fitted activation curve with a large enough effect in the signal ratio, with a control signal flat, not every such curve was filed as active; the % refers to the signal ratio; also: % of control where 0% means no effect); settings: ME-180 (cervical carcinoma) HRE-bla reporter, beta-lactamase ratio, CoCl2, 17 h; activation: stronger effect = higher value
In short: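 A beta-lactamase reporter under hypoxia response element control in ME-180 cells served as the system. Compound titrations plus EC50 CoCl2 ran 17 h at 37 degrees Celsius; AC50 values were fitted from %Activity.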

[21] = measured here: cell count channel max response
[22] = measured here: lipid channel max response

Cytochrome P450 1A2 (Homo sapiens), sequence (P05177 whole entry, looked up): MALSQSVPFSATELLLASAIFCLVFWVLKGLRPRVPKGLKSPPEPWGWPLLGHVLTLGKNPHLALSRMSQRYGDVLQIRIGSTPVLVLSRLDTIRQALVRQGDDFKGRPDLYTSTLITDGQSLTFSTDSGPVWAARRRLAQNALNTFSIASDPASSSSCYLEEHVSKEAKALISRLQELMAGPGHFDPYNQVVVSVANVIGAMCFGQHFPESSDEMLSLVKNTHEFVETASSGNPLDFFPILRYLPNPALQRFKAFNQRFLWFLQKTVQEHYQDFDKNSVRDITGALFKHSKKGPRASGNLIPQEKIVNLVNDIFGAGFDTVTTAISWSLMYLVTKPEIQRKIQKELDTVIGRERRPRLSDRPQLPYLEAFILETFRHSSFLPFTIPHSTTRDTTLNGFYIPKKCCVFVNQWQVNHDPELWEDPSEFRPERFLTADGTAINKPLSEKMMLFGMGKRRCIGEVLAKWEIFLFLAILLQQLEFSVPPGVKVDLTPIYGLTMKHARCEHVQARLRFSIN
Glucocorticoid receptor (Homo sapiens), sequence (P04150 whole entry, looked up, the tested form may be a part): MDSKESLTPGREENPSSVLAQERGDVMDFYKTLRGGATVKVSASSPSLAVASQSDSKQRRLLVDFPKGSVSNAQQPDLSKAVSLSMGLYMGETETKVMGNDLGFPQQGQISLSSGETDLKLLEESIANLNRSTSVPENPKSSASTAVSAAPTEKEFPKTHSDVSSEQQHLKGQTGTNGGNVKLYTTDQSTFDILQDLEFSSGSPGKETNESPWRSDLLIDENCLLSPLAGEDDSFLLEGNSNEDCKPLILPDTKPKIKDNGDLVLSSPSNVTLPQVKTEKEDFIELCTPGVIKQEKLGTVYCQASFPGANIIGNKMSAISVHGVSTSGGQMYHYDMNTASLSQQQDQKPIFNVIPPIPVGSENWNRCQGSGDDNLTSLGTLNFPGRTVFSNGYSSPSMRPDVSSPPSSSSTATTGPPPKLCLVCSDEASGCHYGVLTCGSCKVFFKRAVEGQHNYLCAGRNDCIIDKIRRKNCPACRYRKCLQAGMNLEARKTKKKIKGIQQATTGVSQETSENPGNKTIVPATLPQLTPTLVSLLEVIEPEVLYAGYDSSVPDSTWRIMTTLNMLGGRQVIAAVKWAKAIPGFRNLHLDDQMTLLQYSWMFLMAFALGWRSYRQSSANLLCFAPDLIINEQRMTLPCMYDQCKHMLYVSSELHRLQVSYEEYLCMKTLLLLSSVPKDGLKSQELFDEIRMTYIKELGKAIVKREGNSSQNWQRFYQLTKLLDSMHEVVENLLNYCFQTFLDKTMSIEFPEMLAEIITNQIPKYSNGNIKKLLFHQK
Lysosomal acid glucosylceramidase (Homo sapiens), sequence (P04062 whole entry, looked up): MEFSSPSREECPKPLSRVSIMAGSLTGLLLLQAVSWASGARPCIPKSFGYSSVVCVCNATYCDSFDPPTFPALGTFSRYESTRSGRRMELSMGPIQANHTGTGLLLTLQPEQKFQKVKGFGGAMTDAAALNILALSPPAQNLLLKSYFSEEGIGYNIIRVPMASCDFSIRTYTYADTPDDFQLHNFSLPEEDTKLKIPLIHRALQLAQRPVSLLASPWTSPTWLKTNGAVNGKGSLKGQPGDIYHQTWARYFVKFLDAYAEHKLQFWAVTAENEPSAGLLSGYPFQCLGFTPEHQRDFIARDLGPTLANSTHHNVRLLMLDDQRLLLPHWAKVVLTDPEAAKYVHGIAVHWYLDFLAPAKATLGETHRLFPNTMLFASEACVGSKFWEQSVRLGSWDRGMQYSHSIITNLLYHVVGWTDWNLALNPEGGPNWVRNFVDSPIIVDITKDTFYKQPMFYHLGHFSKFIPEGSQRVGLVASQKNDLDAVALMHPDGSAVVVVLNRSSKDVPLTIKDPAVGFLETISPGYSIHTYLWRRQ
Cytochrome P450 3A4 (Homo sapiens), sequence (P08684 whole entry, looked up): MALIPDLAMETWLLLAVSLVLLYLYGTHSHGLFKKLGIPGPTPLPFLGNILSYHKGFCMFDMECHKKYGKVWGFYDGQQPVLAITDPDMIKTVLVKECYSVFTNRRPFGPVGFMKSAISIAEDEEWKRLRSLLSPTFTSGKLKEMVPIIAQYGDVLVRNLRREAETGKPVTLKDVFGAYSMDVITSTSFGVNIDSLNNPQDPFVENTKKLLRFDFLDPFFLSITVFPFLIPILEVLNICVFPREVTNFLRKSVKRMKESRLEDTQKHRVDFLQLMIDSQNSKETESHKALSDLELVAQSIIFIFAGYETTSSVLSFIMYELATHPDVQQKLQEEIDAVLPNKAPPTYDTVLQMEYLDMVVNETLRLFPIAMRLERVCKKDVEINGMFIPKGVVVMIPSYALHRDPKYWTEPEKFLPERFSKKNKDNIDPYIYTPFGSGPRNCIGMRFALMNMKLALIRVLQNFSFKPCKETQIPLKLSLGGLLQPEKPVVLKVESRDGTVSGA
3',5'-cyclic-AMP phosphodiesterase 4B (Homo sapiens), sequence (Q07343 whole entry, looked up): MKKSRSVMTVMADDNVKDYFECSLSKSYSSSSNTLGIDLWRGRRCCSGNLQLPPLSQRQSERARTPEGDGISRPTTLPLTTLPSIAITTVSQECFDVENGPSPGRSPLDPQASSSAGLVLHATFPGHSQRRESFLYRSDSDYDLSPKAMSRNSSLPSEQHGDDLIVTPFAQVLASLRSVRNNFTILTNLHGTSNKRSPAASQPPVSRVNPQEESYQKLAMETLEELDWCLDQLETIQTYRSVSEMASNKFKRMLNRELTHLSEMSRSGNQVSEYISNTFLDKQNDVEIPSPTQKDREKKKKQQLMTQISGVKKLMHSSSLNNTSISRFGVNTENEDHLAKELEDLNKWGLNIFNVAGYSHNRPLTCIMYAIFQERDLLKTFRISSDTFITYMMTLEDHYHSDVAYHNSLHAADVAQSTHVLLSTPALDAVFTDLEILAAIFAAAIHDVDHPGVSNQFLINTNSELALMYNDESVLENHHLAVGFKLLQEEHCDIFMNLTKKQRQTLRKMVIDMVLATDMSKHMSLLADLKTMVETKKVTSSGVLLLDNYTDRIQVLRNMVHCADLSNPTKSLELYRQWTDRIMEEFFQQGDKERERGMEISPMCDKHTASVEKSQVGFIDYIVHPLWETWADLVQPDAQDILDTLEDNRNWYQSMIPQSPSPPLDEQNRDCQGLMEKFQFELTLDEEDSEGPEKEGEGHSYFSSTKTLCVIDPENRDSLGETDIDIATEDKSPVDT
Dual specificity protein kinase CLK4 (Homo sapiens), sequence (Q9HAZ1 whole entry, looked up): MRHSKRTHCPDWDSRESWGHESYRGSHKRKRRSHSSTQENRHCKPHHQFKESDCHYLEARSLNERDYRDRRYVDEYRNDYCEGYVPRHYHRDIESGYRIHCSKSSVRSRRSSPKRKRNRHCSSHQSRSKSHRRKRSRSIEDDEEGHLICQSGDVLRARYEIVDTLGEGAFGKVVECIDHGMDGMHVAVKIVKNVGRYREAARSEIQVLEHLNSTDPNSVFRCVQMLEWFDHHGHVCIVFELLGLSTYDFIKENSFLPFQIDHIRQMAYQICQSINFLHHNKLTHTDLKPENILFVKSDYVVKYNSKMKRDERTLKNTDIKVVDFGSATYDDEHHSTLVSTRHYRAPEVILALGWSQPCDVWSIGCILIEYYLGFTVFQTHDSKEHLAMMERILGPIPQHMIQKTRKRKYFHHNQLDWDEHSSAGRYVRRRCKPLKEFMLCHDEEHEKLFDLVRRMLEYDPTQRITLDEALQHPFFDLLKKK
Ubiquitin carboxyl-terminal hydrolase 1 (Homo sapiens), sequence (O94782 whole entry, looked up): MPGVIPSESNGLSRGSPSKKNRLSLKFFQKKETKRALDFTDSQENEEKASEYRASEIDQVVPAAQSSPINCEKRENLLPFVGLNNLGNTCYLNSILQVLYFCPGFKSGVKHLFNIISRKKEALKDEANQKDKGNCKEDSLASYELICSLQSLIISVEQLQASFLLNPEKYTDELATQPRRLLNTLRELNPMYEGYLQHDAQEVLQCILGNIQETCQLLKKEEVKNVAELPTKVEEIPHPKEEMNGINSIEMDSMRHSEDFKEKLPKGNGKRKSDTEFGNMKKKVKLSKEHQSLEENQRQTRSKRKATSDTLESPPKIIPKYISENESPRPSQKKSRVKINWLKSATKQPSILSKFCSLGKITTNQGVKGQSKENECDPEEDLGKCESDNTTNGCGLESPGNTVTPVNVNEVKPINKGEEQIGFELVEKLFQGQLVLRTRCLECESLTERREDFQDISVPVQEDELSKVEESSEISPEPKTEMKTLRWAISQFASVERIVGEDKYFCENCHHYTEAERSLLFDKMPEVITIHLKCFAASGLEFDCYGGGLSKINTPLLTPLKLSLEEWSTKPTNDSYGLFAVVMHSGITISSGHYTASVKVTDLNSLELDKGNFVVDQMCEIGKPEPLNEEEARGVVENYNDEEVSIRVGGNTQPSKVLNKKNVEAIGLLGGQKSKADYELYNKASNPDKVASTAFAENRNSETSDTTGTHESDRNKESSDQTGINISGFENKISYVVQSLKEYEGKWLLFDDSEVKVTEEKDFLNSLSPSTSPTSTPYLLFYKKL
Cytochrome P450 2C19 (Homo sapiens), sequence (P33261 whole entry, looked up): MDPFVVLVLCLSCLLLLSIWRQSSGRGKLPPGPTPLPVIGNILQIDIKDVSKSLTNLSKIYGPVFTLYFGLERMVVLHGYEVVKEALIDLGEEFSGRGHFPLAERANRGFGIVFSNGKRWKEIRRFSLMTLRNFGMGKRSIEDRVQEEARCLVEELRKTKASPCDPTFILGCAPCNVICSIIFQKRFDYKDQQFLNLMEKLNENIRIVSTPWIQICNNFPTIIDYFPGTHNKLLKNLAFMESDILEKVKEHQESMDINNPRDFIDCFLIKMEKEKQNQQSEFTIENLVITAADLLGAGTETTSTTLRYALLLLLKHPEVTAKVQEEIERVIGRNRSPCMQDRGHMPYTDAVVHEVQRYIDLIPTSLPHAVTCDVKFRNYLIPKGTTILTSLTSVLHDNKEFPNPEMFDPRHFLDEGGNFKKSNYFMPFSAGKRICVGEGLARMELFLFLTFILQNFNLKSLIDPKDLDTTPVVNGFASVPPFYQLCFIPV

## CN(C)c1ccc(-c2nc(NCCN3CCOCC3)c3ccccc3n2)cc1
[1]
  activity change, negative = inhibition: 1.67% (inactive)
[2]
  Potency: 7.94 µM (active)
[3]
  activity change, negative = inhibition: -21.3% (inactive)
[4]
  Potency: > 46 µM (inactive)
[5]
  outcome: inactive
[6]
  Potency: inactive
[7]
  Potency: inactive
[8]
  activity change, negative = inhibition: 3.01% (inactive)
[8]; [21]
  max response: 9.82%
[8]; [22]
  max response: 10.9%
[9]
  Potency: inactive
[10]
  Potency: inactive
[11]
  Potency: inactive

## N#Cc1cccc(-c2cc(NCc3ccccc3)ncn2)c1
[12]
  Potency: > 11.4 µM (inactive)
[1]
  activity change, negative = inhibition: -7.27% (inactive)
[2]
  Potency: 1 µM (active)
[3]
  activity change, negative = inhibition: 17.5% (inactive)
[13]
  activity, negative = inhibition: 4.28% (inactive)
[14]
  Potency: > 46 µM (inactive)
[4]
  Potency: > 46 µM (inactive)
[5]
  outcome: inactive
[8]
  activity change, negative = inhibition: 6.18% (inactive)
[8]; [21]
  max response: 26.4%
[8]; [22]
  max response: 32.1%
[10]
  Potency: inactive
[11]
  Potency: inactive

## COc1ccccc1-c1cncnc1NCc1cccnc1
[12]
  Potency: > 11.4 µM (inactive)
[1]
  activity change, negative = inhibition: -10.2% (inactive)
[2]
  Potency: 6.31 µM (active)
[3]
  activity change, negative = inhibition: -4.56% (inactive)
[13]
  activity, negative = inhibition: 4% (inactive)
[14]
  Potency: > 46 µM (inactive)
[4]
  Potency: > 46 µM (inactive)
[5]
  outcome: inactive
[6]
  Potency: inactive
[15]
  Potency: 0.501 µM (active)
[7]
  Potency: inactive
[16]
  Potency: 3.16 µM (active)
[17]
  outcome: inactive
[18]
  outcome: inactive
[8]
  activity change, negative = inhibition: 7.04% (inactive)
[8]; [21]
  max response: 11.1%
[8]; [22]
  max response: 18.5%
[10]
  Potency: inactive
[11]
  Potency: inactive

## COc1ccccc1-c1nccc(-n2ccnc2)n1
[12]
  Potency: > 11.4 µM (inactive)
[1]
  activity change, negative = inhibition: 10.1% (inactive)
[2]
  Potency: 0.158 µM (active)
[3]
  activity change, negative = inhibition: -2.21% (inactive)
[13]
  activity, negative = inhibition: 11.9% (inactive)
[14]
  Potency: > 46 µM (inactive)
[4]
  Potency: > 46 µM (inactive)
[5]
  outcome: inactive
[6]
  Potency: inactive
[15]
  Potency: 1.58 µM (active)
[7]
  Potency: inactive
[17]
  outcome: inactive
[18]
  outcome: inactive
[8]
  activity change, negative = inhibition: 10.5% (inactive)
[8]; [21]
  max response: 15.1%
[8]; [22]
  max response: 27.4%
[10]
  Potency: inactive
[11]
  Potency: inactive

## COc1ccc(-c2nc3cnc(Nc4cccc(OC)c4)nc3n(C)c2=O)cc1
[12]
  Potency: > 11.4 µM (inactive)
[1]
  activity change, negative = inhibition: -11.9% (inactive)
[3]
  activity change, negative = inhibition: -14.3% (inactive)
[13]
  activity, negative = inhibition: 0.85% (inactive)
[14]
  Potency: > 9.22 µM (inactive)
[4]
  Potency: > 46 µM (inactive)
[5]
  outcome: inactive
[6]
  Potency: inactive
[8]
  activity change, negative = inhibition: 1.51% (inactive)
[8]; [21]
  max response: 2.29%
[8]; [22]
  max response: 2.92%
[9]
  Potency: inactive
[11]
  Potency: inactive

## CN(C)C(=O)c1ccc(-c2ccc3ncnc(N4CCC(C(=O)O)CC4)c3c2)cc1
[12]
  Potency: > 11.4 µM (inactive)
[1]
  activity change, negative = inhibition: 0.539% (inactive)
[3]
  activity change, negative = inhibition: 7.54% (inactive)
[13]
  activity, negative = inhibition: -4.54% (inactive)
[14]
  Potency: > 46 µM (inactive)
[4]
  Potency: > 46 µM (inactive)
[5]
  outcome: inactive
[6]
  Potency: inactive
[19]
  activity change, negative = inhibition: 37.2% [at 2.29 µM] (inactive)
[20]
  activation: -0.026% (inactive)
[8]
  activity change, negative = inhibition: 3.56% (inactive)
[8]; [21]
  max response: 20.3%
[8]; [22]
  max response: 23.2%
[9]
  Potency: inactive
[10]
  Potency: inactive
[11]
  Potency: inactive
